PubChem BioAssay
Activity calls are given as the source filed them.

Experiments:
[1] = small molecules captured by biotinylated probe aFSTL3 – biochemical, small-molecule microarray, fluorescence 635/667, stem cell growth factor project, primary screen (AID 1064); details: higher = more signal;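 note: measures binding of the biotinylated anti-FSTL3 antibody to printed compounds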
[2] = binders from COS7 lysate, DM2A8 probe, primary screen, torsin A project, cell lysate, small-molecule microarray, fluorescence 635/667 (AID 1065); details: higher = more signal, COS7 lysate expressing mutant human TOR1A
[3] = small molecules captured by biotinylated probe aFGF2 – biochemical, small-molecule microarray, fluorescence 635/667, stem cell growth factor project, primary screen (AID 1067); details: higher = more signal;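 note: measures binding of biotinylated aFGF2 protein to printed compounds on slides; z-score merges feature fluorescence and signal-to-noise across triplicate slides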
[4] = small molecules captured by biotinylated probe aFGF10 – biochemical, small-molecule microarray, fluorescence 635/667, stem cell growth factor project, primary screen (AID 1071); details: higher = more signal;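 note: score merges 667 nm spot intensity and signal to noise from triplicate slides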
[5] = target: Neurogenic locus notch homolog protein 2 (Homo sapiens) (UniProt Q04721); assay: small molecules binding Notch2 protein – biochemical, small-molecule microarray, 635 nm fluorescence, stem cell growth factors, primary screen (AID 1073); details: higher = more signal
[6] = target: Pro-neuregulin-1, membrane-bound isoform (Homo sapiens) (UniProt Q02297); assay: small molecules binding neuregulin-1 protein – biochemical, small-molecule microarray, fluorescence 635/667, psychiatric disease protein project, primary screen (AID 1075); details: NRG1 binding, 635 nm fluorescence, higher = more signal;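 note: score combines 667 nm spot fluorescence with signal to noise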
[7] = tested on: Neuregulin-1 EGF-like domain; assay: small molecules binding NRG1 EGF domain – biochemical, small-molecule microarray, 635 nm fluorescence, primary screen (AID 1081); details: higher = more signal;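 note: binding of the protein to compounds printed on small-molecule microarray slides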
[8] = FRG1 expression reporter modulators in myotubes – cell-based, C2C12 myotubes, firefly/Renilla luciferase, luminescence, FRG1 inhibition for FSHD, primary screen (AID 1084); details: FRG1 promoter luciferase, higher = more signal, called active from +8 up or from −8 down
[9] = small molecules captured by biotinylated probe aFST – biochemical, small-molecule microarray, fluorescence 635/667, stem cell growth factor project, primary screen (AID 1086); details: higher = more signal;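 note: score merges 667 nm fluorescence with signal-to-noise of each printed compound spot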
[10] = binders of probe aHhip on microarray, primary screen, stem cell growth factor project, biochemical, small-molecule microarray, fluorescence 635/667 (AID 1087); details: higher = more signal;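 note: score merges spot fluorescence at 667nm with spot signal to noise ratio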
[11] = tested on: PRMT1 (protein arginine N-methyltransferase 1); assay: small molecules binding arginine methyltransferase PRMT1 – biochemical, small-molecule microarray, 635 nm fluorescence, primary screen (AID 1088); details: higher = more signal;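 note: binding of Prmt1 protein to compounds spotted on small-molecule microarray slides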
[12] = growth effects on S. cerevisiae YJM789 – YJM789 clinical isolate, OD600, 24 h, basal, primary screen (AID 1089); details: higher = more signal, called active from +8 up or from −8 down;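 note: growth of clinical yeast isolate S. cerevisiae YJM 789 seeded 1000 cells per well; test concentration not given here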
[13] = S. pombe growth modifiers, basal conditions – strain 972, OD600, 24 h, no modulator, primary screen (AID 1090);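 note: basal condition with compound alone and no growth modifier present; test concentration not given here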; details: S. pombe 972 growth, higher = more signal, called active from +8 up or from −8 down
[14] = budding yeast growth modifiers under rapamycin – strain BY4716, OD600, 96 h, primary screen (AID 1091); note: test concentration not given here; details: S. cerevisiae BY4716 + rapamycin, higher = more signal, called active from +8 up or from −8 down
[15] = target: Torsin-1A-interacting protein 2 (Homo sapiens) (UniProt Q8NFQ8); assay: small molecules binding lysate-expressed LULL1 – cell lysate, human LULL1 lysate, 635/667 nm fluorescence, primary screen (AID 1092); details: small-molecule microarray, hLULL1 lysate binding, 635 nm fluorescence; higher = more signal;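 note: probe is lysate of COS7 cells overexpressing human LULL1; score merges per-feature 667 nm fluorescence with signal-to-noise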
[16] = optical density change of DRC41 E. coli – strain DRC41, OD650, 24 h, E. coli filamentation project, primary screen (AID 1093);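 note: MC1000 strain lacking acrAB efflux and sulA so SOS filamentation is blocked; test concentration not given here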; details: E. coli DRC41 growth, higher = more signal, called active from +8 up or from −8 down
[17] = probe aLefty2 binding to arrayed compounds – biochemical, biotinylated probe, 635/667 nm fluorescence, primary screen (AID 1094); details: small-molecule microarray, higher = more signal;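 note: score merges spot fluorescence near 667 nm with spot signal-to-noise ratio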
[18] = tested on: Noggin (protein binding on small-molecule microarray); assay: small molecules binding Noggin protein – biochemical, 635/667 nm fluorescence, primary screen (AID 1095); details: 635 nm fluorescence, higher = more signal;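 note: score merges 667 nm feature fluorescence with signal to noise over triplicate slides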
[19] = target: Neurogenic locus notch homolog protein 3 (Homo sapiens) (UniProt Q9UM47); assay: small molecules binding NOTCH3 protein – biochemical, 635/667 nm fluorescence, primary screen (AID 1096); details: small-molecule microarray, 635 nm fluorescence, higher = more signal
[20] = probe aEGFR binding to arrayed compounds – biochemical, biotinylated probe, 635/667 nm fluorescence, primary screen (AID 1097); details: small-molecule microarray, higher = more signal;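 note: probe is a biotinylated anti-EGFR antibody binding compounds printed on slides; score combines fluorescence near 667 nm and signal to noise of each spot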

Neurogenic locus notch homolog protein 3 (Homo sapiens), sequence (Q9UM47 whole entry, looked up): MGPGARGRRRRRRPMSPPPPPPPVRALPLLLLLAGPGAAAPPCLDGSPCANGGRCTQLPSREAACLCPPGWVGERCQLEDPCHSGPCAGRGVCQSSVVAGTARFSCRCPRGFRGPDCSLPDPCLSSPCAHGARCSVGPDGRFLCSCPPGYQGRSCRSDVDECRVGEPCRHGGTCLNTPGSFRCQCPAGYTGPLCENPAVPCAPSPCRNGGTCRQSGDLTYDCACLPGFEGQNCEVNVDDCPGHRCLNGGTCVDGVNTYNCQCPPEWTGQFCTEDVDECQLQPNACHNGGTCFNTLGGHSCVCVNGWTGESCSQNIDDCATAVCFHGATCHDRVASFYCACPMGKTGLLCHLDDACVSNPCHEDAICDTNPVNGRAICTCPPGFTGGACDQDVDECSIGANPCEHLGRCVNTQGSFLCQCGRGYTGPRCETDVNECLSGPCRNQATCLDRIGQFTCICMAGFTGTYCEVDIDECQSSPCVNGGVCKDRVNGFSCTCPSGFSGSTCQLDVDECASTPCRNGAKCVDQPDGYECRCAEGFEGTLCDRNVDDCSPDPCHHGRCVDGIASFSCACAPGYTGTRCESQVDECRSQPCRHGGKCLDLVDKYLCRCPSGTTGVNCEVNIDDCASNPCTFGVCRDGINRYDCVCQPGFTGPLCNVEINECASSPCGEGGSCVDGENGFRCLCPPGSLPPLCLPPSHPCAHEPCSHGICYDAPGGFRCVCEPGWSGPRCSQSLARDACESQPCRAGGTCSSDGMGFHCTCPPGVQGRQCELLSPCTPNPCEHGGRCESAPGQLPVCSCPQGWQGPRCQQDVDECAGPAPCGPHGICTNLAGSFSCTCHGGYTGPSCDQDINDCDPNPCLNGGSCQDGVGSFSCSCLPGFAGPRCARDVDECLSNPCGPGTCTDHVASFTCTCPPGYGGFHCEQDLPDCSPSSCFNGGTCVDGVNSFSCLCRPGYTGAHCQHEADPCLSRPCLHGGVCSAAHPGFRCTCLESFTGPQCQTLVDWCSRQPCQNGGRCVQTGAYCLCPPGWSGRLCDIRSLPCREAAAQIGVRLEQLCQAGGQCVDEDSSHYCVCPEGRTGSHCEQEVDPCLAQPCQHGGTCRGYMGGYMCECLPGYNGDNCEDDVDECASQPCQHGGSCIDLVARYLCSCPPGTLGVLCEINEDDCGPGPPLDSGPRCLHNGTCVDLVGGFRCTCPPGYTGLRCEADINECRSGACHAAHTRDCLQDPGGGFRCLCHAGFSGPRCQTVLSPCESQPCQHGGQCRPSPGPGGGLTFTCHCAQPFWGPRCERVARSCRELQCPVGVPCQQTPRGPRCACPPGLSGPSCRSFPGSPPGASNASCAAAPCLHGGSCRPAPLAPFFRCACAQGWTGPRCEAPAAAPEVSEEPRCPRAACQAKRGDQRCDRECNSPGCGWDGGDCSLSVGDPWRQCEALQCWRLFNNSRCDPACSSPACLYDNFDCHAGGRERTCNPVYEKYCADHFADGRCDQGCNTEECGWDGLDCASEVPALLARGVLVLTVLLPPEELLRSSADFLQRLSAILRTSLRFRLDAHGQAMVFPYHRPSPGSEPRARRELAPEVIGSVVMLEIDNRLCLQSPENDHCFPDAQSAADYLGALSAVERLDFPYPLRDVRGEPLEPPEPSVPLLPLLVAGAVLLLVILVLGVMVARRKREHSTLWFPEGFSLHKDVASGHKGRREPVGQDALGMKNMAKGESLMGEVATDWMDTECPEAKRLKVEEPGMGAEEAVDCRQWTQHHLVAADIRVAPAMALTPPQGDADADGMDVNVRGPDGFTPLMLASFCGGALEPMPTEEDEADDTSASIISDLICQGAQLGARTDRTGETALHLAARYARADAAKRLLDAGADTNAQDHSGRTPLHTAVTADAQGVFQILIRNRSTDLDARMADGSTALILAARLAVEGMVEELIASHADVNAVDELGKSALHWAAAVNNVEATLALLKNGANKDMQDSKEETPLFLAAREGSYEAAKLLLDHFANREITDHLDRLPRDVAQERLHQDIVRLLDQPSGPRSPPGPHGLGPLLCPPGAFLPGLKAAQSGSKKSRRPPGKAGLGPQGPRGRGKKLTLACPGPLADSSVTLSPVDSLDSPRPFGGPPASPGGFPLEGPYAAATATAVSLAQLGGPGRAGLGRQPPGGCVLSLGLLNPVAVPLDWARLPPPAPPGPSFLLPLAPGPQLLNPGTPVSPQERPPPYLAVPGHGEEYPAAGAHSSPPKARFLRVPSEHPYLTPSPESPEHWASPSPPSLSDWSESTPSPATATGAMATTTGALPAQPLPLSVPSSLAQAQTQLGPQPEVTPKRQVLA
Pro-neuregulin-1, membrane-bound isoform (Homo sapiens), sequence (Q02297 whole entry, looked up, the tested form may be a part, canonical isoform): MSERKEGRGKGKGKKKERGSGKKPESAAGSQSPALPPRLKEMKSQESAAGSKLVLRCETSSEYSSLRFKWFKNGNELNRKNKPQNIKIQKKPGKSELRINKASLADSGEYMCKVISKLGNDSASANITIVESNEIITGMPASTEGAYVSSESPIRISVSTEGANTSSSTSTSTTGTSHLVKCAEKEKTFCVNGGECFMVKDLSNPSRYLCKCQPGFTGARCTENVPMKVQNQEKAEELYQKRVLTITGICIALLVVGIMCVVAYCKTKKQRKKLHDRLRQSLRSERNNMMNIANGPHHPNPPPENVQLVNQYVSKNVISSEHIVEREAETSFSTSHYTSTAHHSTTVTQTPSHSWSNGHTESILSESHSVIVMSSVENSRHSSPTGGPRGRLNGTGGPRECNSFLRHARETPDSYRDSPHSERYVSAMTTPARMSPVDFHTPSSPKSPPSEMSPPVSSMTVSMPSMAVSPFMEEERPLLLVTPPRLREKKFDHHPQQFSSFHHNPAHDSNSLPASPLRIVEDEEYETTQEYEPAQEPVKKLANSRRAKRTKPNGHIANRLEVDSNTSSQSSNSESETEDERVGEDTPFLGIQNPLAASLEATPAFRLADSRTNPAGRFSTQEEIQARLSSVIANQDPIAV
Torsin-1A-interacting protein 2 (Homo sapiens), sequence (Q8NFQ8 whole entry, looked up): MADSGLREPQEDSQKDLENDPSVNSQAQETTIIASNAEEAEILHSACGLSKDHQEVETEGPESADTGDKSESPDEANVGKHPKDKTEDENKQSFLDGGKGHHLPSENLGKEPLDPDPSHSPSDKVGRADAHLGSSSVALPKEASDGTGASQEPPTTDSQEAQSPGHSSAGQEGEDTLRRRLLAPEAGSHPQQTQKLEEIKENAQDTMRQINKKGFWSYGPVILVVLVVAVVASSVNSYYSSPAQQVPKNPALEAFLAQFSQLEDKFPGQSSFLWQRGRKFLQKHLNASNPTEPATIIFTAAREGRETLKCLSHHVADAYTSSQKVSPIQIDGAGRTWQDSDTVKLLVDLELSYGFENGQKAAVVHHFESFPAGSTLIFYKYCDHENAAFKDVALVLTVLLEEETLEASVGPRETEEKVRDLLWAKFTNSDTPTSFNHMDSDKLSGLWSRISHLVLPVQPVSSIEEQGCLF

Row | SMILES | composite z-score [1] | composite z-score [2] | composite z-score [3] | composite z-score [4] | composite z-score [5] | composite z-score [6] | composite z-score [7] | z-score [8] | composite z-score [9] | composite z-score [10] | composite z-score [11] | z-score [12] | z-score [13] | z-score [14] | composite z-score [15] | z-score [16] | composite z-score [17] | composite z-score [18] | composite z-score [19] | composite z-score [20]
1 | CC(C)(C)OC(=O)CC[C@]1(C(=O)NCCN2CCOCC2)N=C(c2ccc(OCCCO)cc2)O[C@H]1c1ccccc1N=[N+]=[N-] | 0.85 | 1.55 | 0.105 | 0.606 | 0.1 | 1.72 | 1.39 | 4.57 (inactive) | 0.778 | 0.913 | 1.49 | -0.417 (inactive) | -0.437 (inactive) | -0.535 (inactive) | 3.38 | 0.102 (inactive) | 0.373 | -0.238 | 0.412 | 0.0988
2 | C=CCOC(=O)[C@@H]1[C@H]2C(=O)O[C@H](c3ccccc3)[C@H](c3ccccc3)N2[C@H](c2ccc(OCCOC(=O)[C@H]3C[C@H]4C(=O)N[C@@H](CCCC[N+](C)(C)C)C(=O)N4[C@H]3c3ccc(O)cc3)cc2)[C@@]12C(=O)Nc1ccc(I)cc12 | -0.42 | 1.1 | -0.0569 | 0.528 | 1.18 | 1.31 | 1.37 | 0.369 (inactive) | 0.208 | -0.138 | 1.53 | 1.86 (inactive) | 1.49 (inactive) | 4.28 (inactive) | 2.64 | -0.0021 (inactive) | -0.126 | 1.94 | 1.05 | -0.027
3 | C=C(C(=O)CC[C@H](OC(=O)c1cccnc1)c1ccc(CO)o1)C(C)C | -0.201 | 0.674 | -0.0415 | 0.467 | 0.355 | 0.904 | 1.25 | 0.0619 (inactive) | 0.28 | -0.121 | 1.51 | -1.23 (inactive) | -0.796 (inactive) | -0.719 (inactive) | 1.34 | -0.605 (inactive) | 0.152 | 1.02 | 0.623 | 0.0504
4 | Cc1c(NC(=O)/C(C#N)=C/C=C/c2ccccc2[N+](=O)[O-])c(=O)n(-c2ccccc2)n1C | -0.0331 | 0.563 | 0.0415 | 0.0448 | 1.03 | 1.1 | 1.13 | -0.844 (inactive) | 0.334 | 0.0352 | 0.454 | 0.218 (inactive) | -0.322 (inactive) | 0.477 (inactive) | 1.85 | 1.02 (inactive) | -0.0124 | 0.148 | 0.945 | -0.0043
5 | O=C1NC(=O)C2C1C=CC(C(O)c1ccc(Br)cc1)N2Nc1ccccn1 (stereo not given) | 0.253 | 0.156 | 0.0969 | 1.05 | 1.39 | 1.8 | 0.95 | -0.383 (inactive) | 0.331 | -0.0296 | 0.215 | -1.26 (inactive) | 0.61 (inactive) | -0.683 (inactive) | 1.18 | -0.931 (inactive) | 0.119 | 0.248 | 0.63 | 0.315
6 | CCOC(=O)C1=CC[C@@H](c2cc(Cl)ccc2Cl)N(S(=O)(=O)c2ccc(C)cc2)[C@H]1c1ccc(OC)cc1 | 0.522 | 0.0025 | 0.259 | 0.582 | 0.147 | -0.362 | 0.13 | -1.69 (inactive) | 0.623 | 0.082 | -0.393 | 1.31 (inactive) | 2.17 (inactive) | 1.43 (inactive) | 0.506 | -0.0891 (inactive) | 0.754 | -0.546 | -0.329 | 0.379
7 | Cc1ccc(S[C@]2(C(=O)NCc3ccccc3)CC(=O)N(C(C)C)[C@@H]2c2ccc(CO)cc2I)cc1 | 2 | -0.464 | -0.177 | -0.392 | -1.09 | 1.05 | 0.399 | -1.16 (inactive) | 0.03 | 0.0623 | 0.448 | -2.82 (inactive) | -1.38 (inactive) | 0.317 (inactive) | 1.73 | 0.349 (inactive) | 0.299 | -0.466 | -0.44 | -0.229
8 | C=C(C(=O)CC[C@H](OC(C)=O)c1cccc(OCCO)c1)C(C)C | 0.125 | -0.152 | -0.189 | -0.582 | -0.739 | 0.007 | -0.526 | 0.422 (inactive) | -0.675 | -0.0994 | 0.385 | 0.574 (inactive) | -0.299 (inactive) | -0.0905 (inactive) | 0.355 | 1.04 (inactive) | -0.121 | -0.621 | -0.594 | -0.113
9 | CC(C)NC(=O)[C@@]1(C)c2ccccc2C(=O)N(C(C)C)[C@H]1c1ccc(CO)cc1 | -0.0225 | -0.953 | -0.153 | -0.564 | -0.792 | 0.493 | -0.643 | -0.639 (inactive) | -0.242 | -0.252 | 1.45 | -0.501 (inactive) | -1.63 (inactive) | -0.471 (inactive) | 3.47 | -0.297 (inactive) | -0.0466 | -0.781 | 0.165 | -0.227
10 | O=C1OCCC=C[C@H]2OC34C=CCN(c5ccc(Cl)cc5)C(=O)[C@H]3N(CCCCCO)C(=O)[C@@H]4C12 (stereo not given in full) | 0.418 | 1.77 | -0.116 | -0.112 | 0.0387 | 1.48 | 1.44 | -0.997 (inactive) | -0.149 | -0.0708 | 0.536 | -0.579 (inactive) | -1.99 (inactive) | -0.54 (inactive) | 2.68 | 1.71 (inactive) | 0.0636 | -0.261 | 0.0841 | -0.0671
